Assay results taken from the supplement of paper PMC10849652.
The full data set covers some 8,800 targets. This sample favours those with a hit. About 0.5% of all pairs of compound and target were hits.

How the values were obtained:
Experiment in all cases: log2 fold change, soluble protein after heating vs DMSO (PISA); higher = thermal stabilisation; K562 lysate, 10 uM; active = over 0.2 and 3.5 SD of the protein, either way, in both replicates (recomputed)
vemurafenib = compound: CCCS(=O)(=O)Nc1ccc(F)c(C(=O)c2c[nH]c3ncc(-c4ccc(Cl)cc4)cc23)c1F [vemurafenib]
How it was run: (§1)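 Log-two fold change in thermal stability relative to solvent controls is reported from duplicates. For each sample, crude K562 extract from dounce-homogenised pellets in PBS pH 7.4 with 1 mM MgCl2, at 1 mg/mL protein, was treated with 10 μM compound for 30 min. Aliquots heated for 3 min across 48°C-58°C were pooled, brought to 0.5% NP-40 at 4°C and cleared at 21,000xg for 90 min. The supernatant was quantified by TMTpro 16plex LC-MS/MS with channel sums equalised.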

[1] = compound: CCCS(=O)(=O)Nc1ccc(F)c(C(=O)c2c[nH]c3ncc(Cl)cc23)c1F
How it was run: as §1

barasertib = compound: CCN(CCCOc1ccc2c(Nc3cc(CC(=O)Nc4cccc(F)c4)[nH]n3)ncnc2c1)CCOP(=O)(O)O [barasertib]
How it was run: as §1

[2] = compound: CC[C@@H]1C(=O)N(C)c2cnc(Nc3ccc(C(=O)NC4CCN(C)CC4)cc3OC)nc2N1C1CCCC1
How it was run: as §1

volasertib = compound: CC[C@@H]1C(=O)N(C)c2cnc(Nc3ccc(C(=O)N[C@H]4CC[C@H](N5CCN(CC6CC6)CC5)CC4)cc3OC)nc2N1C(C)C [volasertib]
How it was run: as §1

[3] = compound: CCn1c(C(=O)N(C2CC2)C2CC2)cc2c3c(ncn3C)c(Nc3cc(C)n(C)n3)nc21
How it was run: as §1

[4] = compound: CCn1cc(-c2ccnc3[nH]c(-c4cccc(CN(C)C)c4)cc23)c(-c2ccc(NC(=O)N(C)C)cc2)n1
How it was run: as §1

[5] = compound: CN1CCC(CNc2ccc3ncc(-c4cccc(OC(F)(F)F)c4)n3n2)CC1
How it was run: as §1

saracatinib = compound: CN1CCN(CCOc2cc(OC3CCOCC3)c3c(Nc4c(Cl)ccc5c4OCO5)ncnc3c2)CC1 [saracatinib]
How it was run: as §1

sotrastaurin = compound: CN1CCN(c2nc(C3=C(c4c[nH]c5ccccc45)C(=O)NC3=O)c3ccccc3n2)CC1 [sotrastaurin]
How it was run: as §1

alvocidib = compound: CN1CC[C@H](c2c(O)cc(O)c3c(=O)cc(-c4ccccc4Cl)oc23)[C@H](O)C1 [alvocidib]
How it was run: as §1

Tubastatin A = compound: CN1CCc2c(c3ccccc3n2Cc2ccc(C(=O)NO)cc2)C1 [Tubastatin A]
How it was run: as §1

[6] = compound: CNC(=O)C1=CC=CC=C1NC2=NC(=NC=C2Cl)NC3=C(C=C(C=C3)N4CCOCC4)OC
How it was run: as §1

defactinib = compound: CNC(=O)c1ccc(Nc2ncc(C(F)(F)F)c(NCc3nccnc3N(C)S(C)(=O)=O)n2)cc1 [defactinib]
How it was run: as §1

[7] = compound: CNc1nc(-c2ccc3c(N)n[nH]c3c2)cc(N2C[C@@H](C(=O)NC3CCCCC3)CC[C@H]2C)n1
How it was run: as §1

encorafenib = compound: COC(=O)N[C@@H](C)CNc1nccc(-c2cn(C(C)C)nc2-c2cc(Cl)cc(NS(C)(=O)=O)c2F)n1 [encorafenib]
How it was run: as §1

[8] = compound: COC(=O)[C@H](CCSC)NC(=O)C1=C(C=C(C=C1)NC[C@H](CS)N)C2=CC=CC=C2
How it was run: as §1

alisertib = compound: COc1cc(Nc2ncc3c(n2)-c2ccc(Cl)cc2C(c2c(F)cccc2OC)=NC3)ccc1C(=O)O [alisertib]
How it was run: as §1

[9] = compound: COc1cc2nc(-c3cc(F)ccc3O)nc(N[C@@H]3CNC[C@H]3C(C)(C)O)c2cc1OC
How it was run: as §1

gefitinib = compound: COc1cc2ncnc(Nc3ccc(F)c(Cl)c3)c2cc1OCCCN1CCOCC1 [gefitinib]
How it was run: as §1

Measured: log2 fold change

VPS54 (UniProt Q9P1Q0)
inactive: vemurafenib 0.046 | [1] -0.015 | barasertib -0.042 | [2] -0.037 | volasertib 0.068 | [3] -0.259 | [4] -0.278 | [5] 0.141 | saracatinib 0.05 | sotrastaurin -0.087 | alvocidib -0.07 | Tubastatin A 0 | [6] 0.059 | defactinib -0.07 | [7] 0.013 | encorafenib -0.001 | [8] 0.105 | alisertib -0.024 | [9] 0.071 | gefitinib 0.089

ZFYVE19 (UniProt Q96K21)
Chain of UniProt Q96K21 (Q96K21 whole entry, looked up): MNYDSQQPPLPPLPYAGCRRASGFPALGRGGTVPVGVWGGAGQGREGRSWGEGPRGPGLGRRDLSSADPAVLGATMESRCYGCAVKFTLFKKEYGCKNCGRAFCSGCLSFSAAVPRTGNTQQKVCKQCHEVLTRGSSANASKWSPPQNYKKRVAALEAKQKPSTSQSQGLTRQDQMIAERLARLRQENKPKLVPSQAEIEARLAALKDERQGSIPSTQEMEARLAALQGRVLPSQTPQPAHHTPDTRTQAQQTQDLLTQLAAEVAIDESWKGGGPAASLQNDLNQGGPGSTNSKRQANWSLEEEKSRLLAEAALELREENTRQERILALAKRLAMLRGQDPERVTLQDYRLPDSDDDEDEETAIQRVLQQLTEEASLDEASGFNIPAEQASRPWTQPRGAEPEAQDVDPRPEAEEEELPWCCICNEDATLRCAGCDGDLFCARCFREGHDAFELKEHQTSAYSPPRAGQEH
active: [4] -0.232
inactive: vemurafenib 0 | [1] 0.02 | barasertib 0.016 | [2] 0.077 | volasertib 0.023 | [3] 0.006 | [5] 0.126 | saracatinib -0.027 | sotrastaurin 0.013 | alvocidib -0.141 | Tubastatin A 0.026 | [6] -0.037 | defactinib -0.002 | [7] 0.008 | encorafenib -0.001 | [8] -0.04 | alisertib 0.008 | [9] 0 | gefitinib 0.019

WAC (UniProt Q9BTA9)
Chain of UniProt Q9BTA9 (Q9BTA9 whole entry, looked up): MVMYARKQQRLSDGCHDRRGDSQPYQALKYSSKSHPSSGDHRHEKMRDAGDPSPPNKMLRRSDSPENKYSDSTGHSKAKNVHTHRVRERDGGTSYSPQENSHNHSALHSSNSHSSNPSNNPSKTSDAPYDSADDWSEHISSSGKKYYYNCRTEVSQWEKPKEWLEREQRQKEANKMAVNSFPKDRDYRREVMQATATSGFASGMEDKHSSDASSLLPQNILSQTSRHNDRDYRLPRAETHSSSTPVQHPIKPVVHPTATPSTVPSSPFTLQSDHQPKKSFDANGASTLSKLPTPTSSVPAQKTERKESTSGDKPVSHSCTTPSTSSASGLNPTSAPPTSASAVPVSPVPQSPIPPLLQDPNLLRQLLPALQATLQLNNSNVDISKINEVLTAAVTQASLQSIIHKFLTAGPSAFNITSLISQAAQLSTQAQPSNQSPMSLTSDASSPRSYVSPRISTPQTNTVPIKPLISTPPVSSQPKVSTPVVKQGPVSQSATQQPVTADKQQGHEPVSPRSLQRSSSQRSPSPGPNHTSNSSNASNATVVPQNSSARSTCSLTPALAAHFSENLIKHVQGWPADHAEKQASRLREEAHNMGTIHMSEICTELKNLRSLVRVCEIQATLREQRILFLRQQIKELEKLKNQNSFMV
inactive: vemurafenib 0.018 | [1] 0.051 | barasertib 0.077 | [2] 0 | volasertib -0.003 | [3] 0.051 | [4] 0.061 | [5] 0.024 | saracatinib 0.013 | sotrastaurin -0.002 | alvocidib -0.008 | Tubastatin A -0.035 | [6] 0.068 | defactinib 0.013 | [7] 0.007 | encorafenib -0.006 | [8] 0.118 | alisertib -0.019 | [9] -0.01 | gefitinib 0.009

YME1L1 (UniProt Q96TA2)
active: [8] -0.301
inactive: vemurafenib 0.01 | [1] 0.011 | barasertib 0.036 | [2] -0.008 | volasertib -0.02 | [3] 0.035 | [4] 0.181 | [5] -0.088 | saracatinib 0.037 | sotrastaurin 0.055 | alvocidib 0.018 | Tubastatin A 0.048 | [6] 0.011 | defactinib 0.018 | [7] -0.061 | encorafenib 0.05 | alisertib -0.016 | [9] 0.028 | gefitinib 0.042

USP8 (UniProt P40818)
inactive: vemurafenib 0 | [1] 0.015 | barasertib 0.001 | [2] -0.008 | volasertib -0.05 | [3] 0.033 | [4] -0.002 | [5] -0.063 | saracatinib -0.006 | sotrastaurin -0.021 | alvocidib 0.023 | Tubastatin A -0.018 | [6] 0.014 | defactinib 0.02 | [7] 0.005 | encorafenib 0.004 | [8] 0.102 | alisertib -0.011 | [9] 0.002 | gefitinib 0.015

VPS4A (UniProt Q9UN37)
inactive: vemurafenib 0.096 | [1] -0.006 | barasertib 0.014 | [2] -0.063 | volasertib -0.09 | [3] 0.054 | [4] -0.12 | [5] -0.036 | saracatinib 0.027 | sotrastaurin 0.056 | alvocidib -0.004 | Tubastatin A -0.16 | [6] 0.025 | defactinib 0.01 | [7] -0.1 | encorafenib -0.004 | [8] 0.138 | alisertib 0 | [9] -0.004 | gefitinib -0.025

ZNF217 (UniProt O75362)
inactive: vemurafenib 0.043 | [1] 0.019 | barasertib 0.047 | [2] 0.099 | volasertib -0.021 | [3] -0.028 | [4] -0.021 | [5] 0.076 | saracatinib 0.013 | sotrastaurin 0.052 | alvocidib -0.144 | Tubastatin A -0.076 | [6] 0.009 | defactinib -0.045 | [7] -0.004 | encorafenib -0.06 | [8] -0.037 | alisertib 0.032 | [9] 0.219 | gefitinib -0.013

ZHX1 (UniProt Q9UKY1)
inactive: vemurafenib -0.058 | [1] 0.057 | barasertib 0.059 | [2] 0.144 | volasertib -0.079 | [3] -0.056 | saracatinib 0.011 | sotrastaurin 0.029 | alvocidib -0.231 | Tubastatin A -0.194 | [6] 0 | defactinib 0.034 | [7] 0.251 | encorafenib 0.041 | [8] 0.044 | alisertib 0.013 | [9] 0.042 | gefitinib 0.012
active: [4] -0.603 | [5] 0.526

UNC13D (UniProt Q70J99)
Chain of UniProt Q70J99 (Q70J99 whole entry, looked up): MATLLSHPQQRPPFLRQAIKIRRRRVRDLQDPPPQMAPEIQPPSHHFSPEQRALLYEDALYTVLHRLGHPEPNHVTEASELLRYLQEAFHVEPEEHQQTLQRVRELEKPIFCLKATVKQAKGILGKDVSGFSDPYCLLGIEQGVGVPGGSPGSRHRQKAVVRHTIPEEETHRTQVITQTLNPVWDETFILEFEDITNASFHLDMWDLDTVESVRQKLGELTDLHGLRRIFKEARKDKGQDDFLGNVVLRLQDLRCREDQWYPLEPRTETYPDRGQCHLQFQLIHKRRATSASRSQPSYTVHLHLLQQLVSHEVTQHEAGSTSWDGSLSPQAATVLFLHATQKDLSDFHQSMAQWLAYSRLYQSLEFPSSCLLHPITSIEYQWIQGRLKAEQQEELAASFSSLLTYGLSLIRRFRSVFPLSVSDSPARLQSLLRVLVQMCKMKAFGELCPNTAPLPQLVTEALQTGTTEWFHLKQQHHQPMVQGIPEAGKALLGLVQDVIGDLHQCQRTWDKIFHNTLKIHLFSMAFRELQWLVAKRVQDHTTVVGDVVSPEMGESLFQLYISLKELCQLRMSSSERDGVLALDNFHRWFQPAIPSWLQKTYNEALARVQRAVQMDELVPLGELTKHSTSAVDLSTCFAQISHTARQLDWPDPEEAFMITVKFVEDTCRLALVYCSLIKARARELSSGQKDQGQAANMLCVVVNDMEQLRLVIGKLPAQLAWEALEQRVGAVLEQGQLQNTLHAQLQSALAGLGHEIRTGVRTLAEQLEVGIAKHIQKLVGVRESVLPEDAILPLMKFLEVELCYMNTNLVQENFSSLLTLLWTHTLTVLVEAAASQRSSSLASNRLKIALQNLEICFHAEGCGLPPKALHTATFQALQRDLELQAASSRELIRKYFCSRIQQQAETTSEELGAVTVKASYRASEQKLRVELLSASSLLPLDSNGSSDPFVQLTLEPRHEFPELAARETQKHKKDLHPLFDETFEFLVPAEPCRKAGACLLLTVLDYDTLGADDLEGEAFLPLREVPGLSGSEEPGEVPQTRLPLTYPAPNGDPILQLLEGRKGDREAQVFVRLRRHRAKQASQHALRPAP
inactive: vemurafenib 0.039 | [1] 0.027 | barasertib 0.024 | [2] -0.073 | volasertib -0.083 | [3] 0.012 | [4] 0.026 | [5] -0.015 | saracatinib 0.05 | sotrastaurin -0.022 | alvocidib 0.015 | Tubastatin A -0.117 | [6] 0.014 | defactinib 0.026 | [7] -0.035 | encorafenib 0.059 | [8] 0.054 | alisertib -0.005 | [9] 0.001 | gefitinib -0.034

XPO5 (UniProt Q9HAV4)
Chain of UniProt Q9HAV4 (Q9HAV4 whole entry, looked up): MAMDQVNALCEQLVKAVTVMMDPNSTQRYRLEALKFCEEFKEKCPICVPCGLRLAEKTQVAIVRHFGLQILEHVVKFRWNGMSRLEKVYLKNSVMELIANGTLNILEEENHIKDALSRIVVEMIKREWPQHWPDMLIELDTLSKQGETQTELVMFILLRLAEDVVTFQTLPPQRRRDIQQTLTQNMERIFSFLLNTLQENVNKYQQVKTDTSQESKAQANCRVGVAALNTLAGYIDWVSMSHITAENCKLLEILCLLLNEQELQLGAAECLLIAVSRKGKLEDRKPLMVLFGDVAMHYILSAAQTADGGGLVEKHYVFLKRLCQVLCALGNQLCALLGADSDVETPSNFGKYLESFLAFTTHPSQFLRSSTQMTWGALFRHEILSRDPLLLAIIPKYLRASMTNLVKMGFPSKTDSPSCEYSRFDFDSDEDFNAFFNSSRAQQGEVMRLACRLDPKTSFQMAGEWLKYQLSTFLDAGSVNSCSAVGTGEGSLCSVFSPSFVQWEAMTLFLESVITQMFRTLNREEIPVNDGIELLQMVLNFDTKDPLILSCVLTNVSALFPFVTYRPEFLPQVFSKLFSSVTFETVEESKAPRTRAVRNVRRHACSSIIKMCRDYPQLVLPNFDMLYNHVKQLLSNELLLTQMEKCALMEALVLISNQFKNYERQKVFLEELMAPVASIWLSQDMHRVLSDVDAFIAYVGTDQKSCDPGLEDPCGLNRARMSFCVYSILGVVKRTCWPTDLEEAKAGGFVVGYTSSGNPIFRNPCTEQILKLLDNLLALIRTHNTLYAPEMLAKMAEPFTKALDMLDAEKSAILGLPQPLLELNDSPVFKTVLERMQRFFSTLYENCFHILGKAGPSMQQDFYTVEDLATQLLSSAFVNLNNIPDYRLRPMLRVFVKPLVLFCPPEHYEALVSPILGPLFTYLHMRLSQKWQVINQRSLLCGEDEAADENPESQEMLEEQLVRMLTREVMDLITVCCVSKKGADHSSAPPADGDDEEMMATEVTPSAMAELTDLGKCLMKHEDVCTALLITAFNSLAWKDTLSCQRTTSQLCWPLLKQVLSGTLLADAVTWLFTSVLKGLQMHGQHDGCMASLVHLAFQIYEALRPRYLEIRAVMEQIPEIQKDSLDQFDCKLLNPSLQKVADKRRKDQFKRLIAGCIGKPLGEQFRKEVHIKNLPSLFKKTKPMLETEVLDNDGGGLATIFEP
inactive: vemurafenib -0.006 | [1] 0.005 | barasertib 0.022 | [2] -0.028 | volasertib -0.062 | [3] 0.027 | [4] -0.043 | [5] -0.041 | saracatinib 0.011 | sotrastaurin 0.007 | alvocidib 0.025 | Tubastatin A -0.184 | [6] -0.014 | defactinib -0.002 | [7] -0.019 | encorafenib 0.021 | [8] 0.012 | alisertib -0.004 | [9] 0 | gefitinib 0.013

WDR3 (UniProt Q9UNX4)
inactive: vemurafenib -0.01 | [1] 0.011 | barasertib 0.042 | [2] -0.063 | volasertib -0.043 | [3] 0.01 | [4] -0.024 | [5] 0.019 | saracatinib 0.002 | sotrastaurin 0.062 | alvocidib 0.008 | Tubastatin A -0.099 | [6] -0.013 | defactinib 0.031 | [7] -0.048 | encorafenib -0.008 | [8] 0.046 | alisertib 0.03 | [9] -0.007 | gefitinib -0.01

USP48 isoform 8 (UniProt Q86UV5)
inactive: vemurafenib -0.002 | [1] 0.036 | barasertib 0.002 | [2] -0.013 | volasertib -0.043 | [3] 0.007 | [4] -0.011 | [5] -0.032 | saracatinib -0.004 | sotrastaurin 0.031 | alvocidib 0.006 | Tubastatin A -0.119 | [6] 0.019 | defactinib -0.012 | [7] 0.011 | encorafenib -0.003 | [8] 0.14 | alisertib -0.016 | [9] 0.003 | gefitinib -0.018

XPNPEP1 isoform 3 (UniProt Q9NQW7)
Chain of UniProt Q9NQW7 (Q9NQW7 whole entry, looked up): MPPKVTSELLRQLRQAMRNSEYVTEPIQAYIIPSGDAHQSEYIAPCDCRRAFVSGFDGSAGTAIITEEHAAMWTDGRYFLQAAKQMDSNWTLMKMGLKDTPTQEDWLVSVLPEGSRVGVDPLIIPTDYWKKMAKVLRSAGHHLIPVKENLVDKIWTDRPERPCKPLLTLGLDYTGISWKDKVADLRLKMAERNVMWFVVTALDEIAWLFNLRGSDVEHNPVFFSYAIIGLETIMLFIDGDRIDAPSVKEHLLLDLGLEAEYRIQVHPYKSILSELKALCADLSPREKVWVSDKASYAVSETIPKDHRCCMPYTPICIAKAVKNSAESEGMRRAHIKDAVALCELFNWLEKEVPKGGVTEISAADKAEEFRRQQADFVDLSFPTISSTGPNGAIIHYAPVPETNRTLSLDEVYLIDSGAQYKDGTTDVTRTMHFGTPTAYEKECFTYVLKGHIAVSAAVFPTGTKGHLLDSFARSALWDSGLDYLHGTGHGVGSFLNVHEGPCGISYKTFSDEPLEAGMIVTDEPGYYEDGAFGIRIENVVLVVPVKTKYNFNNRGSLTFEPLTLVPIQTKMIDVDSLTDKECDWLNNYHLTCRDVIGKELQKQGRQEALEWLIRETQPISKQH
inactive: vemurafenib 0.001 | [1] 0.015 | barasertib 0.008 | [2] -0.044 | volasertib -0.054 | [3] 0.014 | [4] -0.022 | [5] 0.019 | saracatinib -0.001 | sotrastaurin -0.016 | alvocidib -0.018 | Tubastatin A 0.011 | [6] 0.029 | defactinib -0.001 | [7] -0.045 | encorafenib 0.001 | alisertib -0.002 | [9] 0.002 | gefitinib 0.002
active: [8] 0.613

YEATS4 (UniProt O95619)
Chain of UniProt O95619 (O95619 whole entry, looked up): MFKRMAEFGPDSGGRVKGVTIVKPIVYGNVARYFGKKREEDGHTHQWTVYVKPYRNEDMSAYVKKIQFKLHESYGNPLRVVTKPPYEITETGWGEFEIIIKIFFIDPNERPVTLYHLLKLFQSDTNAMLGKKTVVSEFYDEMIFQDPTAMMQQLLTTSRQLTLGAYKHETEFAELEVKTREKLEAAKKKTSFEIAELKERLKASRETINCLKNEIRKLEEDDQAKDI
active: [4] 0.746 | alisertib 0.315
inactive: vemurafenib -0.032 | [1] 0.003 | barasertib 0.05 | [2] 0.045 | volasertib -0.028 | [3] 0.014 | [5] 0 | saracatinib 0.031 | sotrastaurin 0.022 | alvocidib 0.105 | Tubastatin A 0.004 | [6] 0.012 | defactinib 0.007 | [7] -0.054 | encorafenib -0.004 | [8] -0.062 | [9] -0.008 | gefitinib -0.064

ZC3HC1 (UniProt Q86WB0)
Chain of UniProt Q86WB0 (Q86WB0 whole entry, looked up): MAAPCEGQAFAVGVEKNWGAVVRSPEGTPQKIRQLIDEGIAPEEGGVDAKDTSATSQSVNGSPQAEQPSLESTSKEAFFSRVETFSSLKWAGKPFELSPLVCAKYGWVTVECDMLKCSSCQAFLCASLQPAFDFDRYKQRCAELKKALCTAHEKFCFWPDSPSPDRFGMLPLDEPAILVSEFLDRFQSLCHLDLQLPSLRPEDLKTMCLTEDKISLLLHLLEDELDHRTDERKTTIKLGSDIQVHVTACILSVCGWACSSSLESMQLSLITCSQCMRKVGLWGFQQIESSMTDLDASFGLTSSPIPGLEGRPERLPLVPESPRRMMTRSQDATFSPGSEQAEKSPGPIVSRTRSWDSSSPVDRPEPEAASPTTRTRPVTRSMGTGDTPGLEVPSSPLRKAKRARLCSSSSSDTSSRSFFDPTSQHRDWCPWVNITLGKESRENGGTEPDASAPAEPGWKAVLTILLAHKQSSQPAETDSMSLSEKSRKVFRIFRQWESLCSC
active: [4] 0.253
inactive: vemurafenib -0.006 | [1] 0.027 | barasertib -0.029 | [2] -0.036 | volasertib 0.015 | [3] 0.008 | [5] -0.075 | saracatinib -0.03 | sotrastaurin -0.022 | alvocidib 0.049 | Tubastatin A -0.101 | [6] 0.018 | defactinib -0.015 | [7] 0.034 | encorafenib -0.001 | [8] 0.078 | alisertib 0.022 | [9] -0.013 | gefitinib 0.024
